What was measured:
Test in all cases: PBM binding z-score (relative to random genomic background probes); higher = stronger binding; sequences stand for … in GC…GCGATTGACAGCGTAGAATGAAGG
[1] = test system: FXR:RXRa (NR concentration 270 nM, RXRa partner concentration 90 nM)
In short: (§1)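 Ligand-free nuclear receptor dimers were bound for 1 h to custom Agilent 4×180K protein-binding microarrays. Detection used antibodies against each partner (one per run). Binding z-scores rest on regression-normalized fluorescence, with random background probes as the reference.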

[2] = test system: LXRa:RXRa (NR concentration 270 nM, RXRa partner concentration 90 nM)
In short: as §1

[3] = test system: LXRa homodimer (NR concentration 270 nM)
In short: as §1

[4] = test system: LXRb:RXRa (NR concentration 270 nM, RXRa partner concentration 90 nM)
In short: as §1

[5] = test system: LXRb homodimer (NR concentration 270 nM)
In short: as §1

[6] = test system: PPARa:RXRa (NR concentration 270 nM, RXRa partner concentration 90 nM)
In short: as §1

[7] = test system: PPARg:RXRa (NR concentration 180 nM, RXRa partner concentration 90 nM)
In short: as §1

[8] = test system: PPARg:RXRa 270nM:90nM, anti-RXR (NR concentration 270 nM, RXRa partner concentration 90 nM)
In short: as §1

[9] = test system: PPARg:RXRa 30nM:10nM, anti-RXR (NR concentration 30 nM, RXRa partner concentration 10 nM)
In short: as §1

[10] = test system: PPARg:RXRa 90nM:30nM, anti-RXR (NR concentration 90 nM, RXRa partner concentration 30 nM)
In short: as §1

[11] = test system: PPARg:RXRa DBDmut IVT, anti-RXR (DBD mutation: RXRa K156A/R161A, NR concentration 270 nM, RXRa partner concentration 90 nM)
In short: as §1

[12] = test system: PPARg:RXRa IVT, anti-PPARg (NR concentration 270 nM, RXRa partner concentration 90 nM)
In short: as §1

[13] = test system: PPARg DBDmut:RXRa IVT, anti-PPARg (DBD mutation: PPARg1 K132A/R137A, NR concentration 270 nM, RXRa partner concentration 90 nM)
In short: as §1

[14] = test system: PPARg DBDmut IVT, anti-PPARg (DBD mutation: PPARg1 K132A/R137A, NR concentration 270 nM)
In short: as §1

[15] = test system: PPARg homodimer (NR concentration 180 nM)
In short: as §1

[16] = test system: PXR:RXRa (NR concentration 270 nM, RXRa partner concentration 90 nM)
In short: as §1

[17] = test system: PXR homodimer (NR concentration 270 nM)
In short: as §1

[18] = test system: RARa:RXR (NR concentration 270 nM, RXRa partner concentration 90 nM)
In short: as §1

[19] = test system: RARa homodimer (NR concentration 270 nM)
In short: as §1

[20] = test system: RARb:RXRa (NR concentration 270 nM, RXRa partner concentration 90 nM)
In short: as §1

Sequence | PBM binding z-score [1] | PBM binding z-score [2] | PBM binding z-score [3] | PBM binding z-score [4] | PBM binding z-score [5] | PBM binding z-score [6] | PBM binding z-score [7] | PBM binding z-score [8] | PBM binding z-score [9] | PBM binding z-score [10] | PBM binding z-score [11] | PBM binding z-score [12] | PBM binding z-score [13] | PBM binding z-score [14] | PBM binding z-score [15] | PBM binding z-score [16] | PBM binding z-score [17] | PBM binding z-score [18] | PBM binding z-score [19] | PBM binding z-score [20]
AGAATGAGGTTACGATCAGGGAAACAGAATACAT | 1.98 | 1.94 | -0.122 | 1.75 | -0.632 | 3.9 | 2.97 | 2.65 | 1.2 | 2.18 | 3.35 | 3.6 | 1.79 | 0.837 | 0.684 | 1.19 | 0.235 | 1.92 | 0.462 | 2.16
ACTATTAGTTGAGACTAGGGCAACCGATAGGTTG | -0.2 | -0.21 | -0.416 | -0.304 | 0.0178 | 0.296 | 0.679 | 0.33 | 0.227 | -0.101 | 1.02 | 2.46 | 0.767 | 0.914 | -0.0941 | -0.323 | -0.0618 | -0.0584 | 0.518 | 0.583
GCGACCGGGGCAAAGCAGGTTACCATAAGGTTGG | 0.264 | 0.812 | -0.366 | 0.0322 | -1.28 | 1.42 | 0.709 | 0.611 | -0.666 | -0.143 | 1.27 | 1.24 | -1.18 | -1.17 | 0.243 | 0.857 | -0.433 | 1.31 | -0.661 | 1.65
TCTTGTAGATCAAGCAGGTTAAGGAAGCCTGAGT | 0.133 | 0.211 | -0.315 | 0.139 | -0.226 | 0.674 | -0.544 | 1.08 | 2.6 | 1.8 | 1.51 | 0.345 | 0.213 | -0.0431 | -0.0432 | 0.142 | 0.105 | 0.407 | -0.315 | 0.0755
TCTCGGAGGGCACGAAGGTCAGAGCTTTCCAGAG | 1.96 | 2.22 | 0.0808 | 1.7 | -1.18 | 2.96 | 1.3 | 2.4 | 1.73 | 1.99 | 1.9 | 2.51 | -0.633 | -1.03 | 1.08 | 3.25 | 2.26 | 2.88 | -0.387 | 3.92
TTACCAAAGTGAGCTGAGGTCGTTGATCCAACTC | 0.648 | 0.0425 | -0.525 | 0.222 | -1.12 | 0.635 | -0.509 | -0.168 | 0.0696 | -0.371 | -0.795 | -0.309 | -0.436 | -0.706 | -0.866 | 2.11 | 0.201 | 1.44 | -1.13 | 0.34
TAGCCTAGGTCATTGGGCCAATATAGTACGCATC | 4.69 | 3.66 | 1.13 | 2.95 | 0.235 | 4.38 | 4.57 | 4.16 | 1.53 | 3.46 | 3.03 | 4.13 | 0.385 | 0.532 | 1.58 | 1.83 | -0.353 | 2.69 | -0.0412 | 3.6

Reference: the supplement of paper PMC6555819
